Test results as given in publication PMC5540273 (PLoS ONE, 2017).

Each compound was assayed on AAK1. Conditions: concentration: 1 μM, replicates: in singlicate; n = 1.
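Also: KINOMEscan kinase panel screen.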

Compound | %Inh
COc1cccc(NC(=O)NCCNc2ccnc(Nc3ccc(F)cc3)n2)c1 [GSK1379879] | 0%
CS(=O)(=O)c1cccc(CNc2nc(Nc3ccc4c(c3)CCC(=O)N4)ncc2C(F)(F)F)c1 | 21%
c1ccc(Oc2ccc(Nc3ccnc4cc(-c5ccc(CN6CCCCC6)o5)ccc34)cc2)nc1 [GW567143] | 0%
COC(=O)Nc1nc2cc(Oc3ccc(NC(=O)Nc4cccc(SC)c4)cc3)ccc2[nH]1.Cl [GW697999] | 0%
Nc1ncc(-c2ccc3nccc(-c4ccncc4)c3c2)cc1S(=O)(=O)N1CCCCC1 [GSK1693850] | 0%
Cc1ccc(-c2ccc3occ(-c4ccc(S(C)=O)cc4)c3c2)nn1 (stereo not shown) | 15%
CC(C)NCC(Cc1ccccc1)NC(=O)c1cc(Br)c(-c2ccnc3[nH]ccc23)s1.Cl.Cl (stereo not shown) [GSK1383281] | 25%
Cc1ccc(Nc2ccnc(Nc3ccc(C)c(F)c3)n2)cc1O.Cl [GW582868] | 0%
Nc1cccc(-c2ccc3c(N)n[nH]c3c2)c1 [GSK2193613] | 55%
CN1CCN(Cc2ccc(NC(=O)Nc3ccc(N(C)c4ccnc(Nc5ccc(CS(C)(=O)=O)cc5)n4)cc3)cc2)CC1.Cl [GW827654] | 62%
Cc1ccc(NC(=O)c2ccc(Cl)c(Cl)c2)cc1-c1ccc(C(=O)Nc2ccncc2)cc1 [GSK1398460] | 8%
CN(c1ccc(NC(=O)N2CCN(CCCN3CCOCC3)CC2)cc1)c1ccnc(Nc2ccc(CS(C)(=O)=O)cc2)n1.Cl [GW830899] | 55%
CSc1ccc(NC2=C(c3ccc(Cl)cc3)C(=O)NC2=O)cc1 [SB-317658] | 0%
O=C(Nc1n[nH]c2nc(-c3ccccc3)ccc12)C1CC1 [SB-708999] | 100%
COc1cc(Nc2ccnc3cc(-c4ccncc4)ccc23)cc(OC)c1OC.Cl [GW494610] | 0%
Cc1ccc(O)cc1Nc1ccnc2ccc(C(C)(C)C)cc12 [GW856805] | 10%
Cc1ccc(NC(=O)c2ccnc(N3CCCCC3)c2)cc1-c1ccc(C(=O)NCC2CC2)cc1 [GW775610] | 0%
Cc1cc(-c2ccnc(Nc3cccc(C#N)c3)n2)cc(C)c1O [GSK1440913] | 79%

Compound | %Inh
Cl.Cl.NCC(NC(=O)c1cc(-c2cccnc2)c(-c2ccnc3[nH]ccc23)s1)c1ccccc1 (stereo not shown) [GSK1323434] | 59%
COc1ccc(C2=C(Nc3cccc(O)c3)C(=O)NC2=O)cc1 [SB-390766] | 20%
COC(=O)Nc1nc2ccc(Oc3ccc(NC(=O)Nc4cc(C(F)(F)F)ccc4F)cc3)cc2[nH]1.Cl [GW654607] | 17%
O=C(Nc1n[nH]c2nc(-c3cccc(O)c3)ccc12)C1CC1 [SB-711805] | 33%
N#Cc1cnc2cc(-c3cnc(CNCCN4CCOCC4)s3)ccc2c1Nc1ccc(Oc2ccccc2)cc1 [GW664114] | 31%
CN(C)CCNS(=O)(=O)c1ccc(-c2ccnc3[nH]ccc23)cc1 [GSK977620] | 21%
CN(C)c1ncnc2nc[nH]c12 [SKF-31736] | 30%
COc1ccc(NC(=O)c2ccoc2)cc1-c1ccc(C(=O)NCC2CC2)cc1 [GW810437] | 0%
O=C(Nc1c(F)cccc1F)c1cc(C(=O)c2ccccc2F)c[nH]1 [GSK1326180] | 0%
Cn1cc(-c2cnc(N)c3c(-c4ccc5c(c4)CCN5C(=O)Cc4ccccc4)csc23)cn1 [GSK2593074] | 0%
CN(c1ccc(NC(=O)Nc2cccc(Cl)c2)cc1)c1ccnc(N)n1.Cl [GW830707] | 0%
Cn1cc(-c2ccc3c(c2)CCN3C(=O)Cc2cc(F)cc(F)c2F)c2c(N)ncnc21 [GSK2634140] | 0%
CC(C)(C)c1ccc(C(=O)Nc2cn3cc(-n4ccnc4)ccc3n2)cc1 | 12%
CC(C)c1nc(-c2cccc(NS(=O)(=O)c3c(F)cccc3F)c2)c(-c2ccnc(Nc3ccc(N4CCOCC4)nc3)n2)s1.Cl [GSK1723980] | 7%
O=C1NC(=O)C(c2ccccc2Cl)=C1Nc1cccc(Cl)c1 [SB-342409] | 7%
CCn1c(-c2nonc2N)nc2c(-c3ccccc3)ncc(OCCCN)c21.O=C(O)C(F)(F)F.O=C(O)C(F)(F)F [GSK260205] | 14%
COc1ccc(C)c(Nc2ccnc(Nc3ccc(-c4cnc[nH]4)cc3)n2)c1.Cl [GW784041] | 29%
CN(c1ccc(F)c(NC(=O)c2cccc(OC(C)(C)C#N)c2Cl)c1)c1ccc2nc(NC(=O)C3CC3)sc2n1 | 2%

What follows are compounds tested on ABL1-nonphosphorylated. Conditions: concentration: 1 μM, replicates: in singlicate; n = 1.

Compound | %Inh
COc1cccc(NC(=O)NCCNc2ccnc(Nc3ccc(F)cc3)n2)c1 [GSK1379879] | 0%
CS(=O)(=O)c1cccc(CNc2nc(Nc3ccc4c(c3)CCC(=O)N4)ncc2C(F)(F)F)c1 | 54%
c1ccc(Oc2ccc(Nc3ccnc4cc(-c5ccc(CN6CCCCC6)o5)ccc34)cc2)nc1 [GW567143] | 85%
COC(=O)Nc1nc2cc(Oc3ccc(NC(=O)Nc4cccc(SC)c4)cc3)ccc2[nH]1.Cl [GW697999] | 91.4%
Nc1ncc(-c2ccc3nccc(-c4ccncc4)c3c2)cc1S(=O)(=O)N1CCCCC1 [GSK1693850] | 0%
Cc1ccc(-c2ccc3occ(-c4ccc(S(C)=O)cc4)c3c2)nn1 (stereo not shown) | 35%
CC(C)NCC(Cc1ccccc1)NC(=O)c1cc(Br)c(-c2ccnc3[nH]ccc23)s1.Cl.Cl (stereo not shown) [GSK1383281] | 0%
Cc1ccc(Nc2ccnc(Nc3ccc(C)c(F)c3)n2)cc1O.Cl [GW582868] | 3%
Nc1cccc(-c2ccc3c(N)n[nH]c3c2)c1 [GSK2193613] | 34%
CN1CCN(Cc2ccc(NC(=O)Nc3ccc(N(C)c4ccnc(Nc5ccc(CS(C)(=O)=O)cc5)n4)cc3)cc2)CC1.Cl [GW827654] | 100%
Cc1ccc(NC(=O)c2ccc(Cl)c(Cl)c2)cc1-c1ccc(C(=O)Nc2ccncc2)cc1 [GSK1398460] | 26%
CN(c1ccc(NC(=O)N2CCN(CCCN3CCOCC3)CC2)cc1)c1ccnc(Nc2ccc(CS(C)(=O)=O)cc2)n1.Cl [GW830899] | 72%
CSc1ccc(NC2=C(c3ccc(Cl)cc3)C(=O)NC2=O)cc1 [SB-317658] | 0%
O=C(Nc1n[nH]c2nc(-c3ccccc3)ccc12)C1CC1 [SB-708999] | 62%
COc1cc(Nc2ccnc3cc(-c4ccncc4)ccc23)cc(OC)c1OC.Cl [GW494610] | 97.9%
Cc1ccc(O)cc1Nc1ccnc2ccc(C(C)(C)C)cc12 [GW856805] | 98.1%
Cc1ccc(NC(=O)c2ccnc(N3CCCCC3)c2)cc1-c1ccc(C(=O)NCC2CC2)cc1 [GW775610] | 55%
Cc1cc(-c2ccnc(Nc3cccc(C#N)c3)n2)cc(C)c1O [GSK1440913] | 25%
Cl.Cl.NCC(NC(=O)c1cc(-c2cccnc2)c(-c2ccnc3[nH]ccc23)s1)c1ccccc1 (stereo not shown) [GSK1323434] | 54%

Compound | %Inh
COc1ccc(C2=C(Nc3cccc(O)c3)C(=O)NC2=O)cc1 [SB-390766] | 0%
COC(=O)Nc1nc2ccc(Oc3ccc(NC(=O)Nc4cc(C(F)(F)F)ccc4F)cc3)cc2[nH]1.Cl [GW654607] | 99.4%
O=C(Nc1n[nH]c2nc(-c3cccc(O)c3)ccc12)C1CC1 [SB-711805] | 94.2%
N#Cc1cnc2cc(-c3cnc(CNCCN4CCOCC4)s3)ccc2c1Nc1ccc(Oc2ccccc2)cc1 [GW664114] | 97.4%
CN(C)CCNS(=O)(=O)c1ccc(-c2ccnc3[nH]ccc23)cc1 [GSK977620] | 0%
CN(C)c1ncnc2nc[nH]c12 [SKF-31736] | 38%
COc1ccc(NC(=O)c2ccoc2)cc1-c1ccc(C(=O)NCC2CC2)cc1 [GW810437] | 24%
O=C(Nc1c(F)cccc1F)c1cc(C(=O)c2ccccc2F)c[nH]1 [GSK1326180] | 0%
Cn1cc(-c2cnc(N)c3c(-c4ccc5c(c4)CCN5C(=O)Cc4ccccc4)csc23)cn1 [GSK2593074] | 99.7%
O=C(O)C(F)(F)F.O=c1[nH]ccc2nc(N[C@@H]3CCNC3)nc(Nc3cc(Cl)cc(Cl)c3)c12 [GSK2188764] | 9%
CN(c1ccc(NC(=O)Nc2cccc(Cl)c2)cc1)c1ccnc(N)n1.Cl [GW830707] | 0%
Cn1cc(-c2ccc3c(c2)CCN3C(=O)Cc2cc(F)cc(F)c2F)c2c(N)ncnc21 [GSK2634140] | 82%
CC(C)(C)c1ccc(C(=O)Nc2cn3cc(-n4ccnc4)ccc3n2)cc1 | 44%
CC(C)c1nc(-c2cccc(NS(=O)(=O)c3c(F)cccc3F)c2)c(-c2ccnc(Nc3ccc(N4CCOCC4)nc3)n2)s1.Cl [GSK1723980] | 99.7%
O=C1NC(=O)C(c2ccccc2Cl)=C1Nc1cccc(Cl)c1 [SB-342409] | 0%
CCn1c(-c2nonc2N)nc2c(-c3ccccc3)ncc(OCCCN)c21.O=C(O)C(F)(F)F.O=C(O)C(F)(F)F [GSK260205] | 0%
COc1ccc(C)c(Nc2ccnc(Nc3ccc(-c4cnc[nH]4)cc3)n2)c1.Cl [GW784041] | 95.4%
CN(c1ccc(F)c(NC(=O)c2cccc(OC(C)(C)C#N)c2Cl)c1)c1ccc2nc(NC(=O)C3CC3)sc2n1 | 99%
